Source: PubChem BioAssay (NCI)
About 83,000 compounds went through this panel and 20% of them were active in at least one assay; those are over-represented in the sample as a whole.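 Cells were grown in 96-well plates and exposed to the test compound at a single concentration for 48 hours; results are reported as percent growth, with values below 10 considered active.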 The source made the active and inactive calls.

How the values were obtained:
Test in all cases: NCI-60 one-dose screen, 48 h (100 = growth as untreated, 0 = no growth, -100 = all killed)
Conditions in all cases: 10 µM unless noted
HCT-15 colon = system: HCT-15 colon
HT29 colon = system: HT29 colon
SNB-75 CNS = system: SNB-75 CNS
SNB-19 CNS = system: SNB-19 CNS
U251 CNS = system: U251 CNS
PC-3 prostate = system: PC-3 prostate
SK-MEL-5 melanoma = system: SK-MEL-5 melanoma
UACC-62 melanoma = system: UACC-62 melanoma
LOX IMVI melanoma = system: LOX IMVI melanoma
SK-MEL-28 melanoma = system: SK-MEL-28 melanoma
SK-MEL-2 melanoma = system: SK-MEL-2 melanoma
EKVX NSCLC = system: EKVX NSCLC
SN12C renal = system: SN12C renal
UO-31 renal = system: UO-31 renal
TK-10 renal = system: TK-10 renal
ACHN renal = system: ACHN renal
CAKI-1 renal = system: CAKI-1 renal
A498 renal = system: A498 renal
CCRF-CEM leukemia = system: CCRF-CEM leukemia
MOLT-4 leukemia = system: MOLT-4 leukemia

Measured: growth

O=S(=O)(Nc1cc(Sc2nc3ccccc3s2)c(O)c2ccccc12)c1ccc2ccccc2c1
inactive: HCT-15 colon 97.5% | HT29 colon 115% | SNB-75 CNS 88.2% | SNB-19 CNS 106% | U251 CNS 86.6% | PC-3 prostate 77.3% | SK-MEL-5 melanoma 74.5% | UACC-62 melanoma 99.1% | LOX IMVI melanoma 60.1% | SK-MEL-28 melanoma 116% | SK-MEL-2 melanoma 95.8% | EKVX NSCLC 101% | SN12C renal 90.6% | UO-31 renal 70.2% | TK-10 renal 123% | ACHN renal 97.6% | CAKI-1 renal 101% | A498 renal 96.9% | CCRF-CEM leukemia 67.7% | MOLT-4 leukemia 59.1%

Cc1cccc(N2C(=O)/C(=C/C(Cl)=C/c3ccc([N+](=O)[O-])cc3)SC2=S)c1C
inactive: SNB-19 CNS 26.3% | SK-MEL-28 melanoma 24.2% | SK-MEL-2 melanoma 64% | CAKI-1 renal 35.7% | A498 renal 61.1%
active: HCT-15 colon -20.3% | HT29 colon -7.89% | SNB-75 CNS -19.1% | U251 CNS 4.72% | PC-3 prostate 8.37% | SK-MEL-5 melanoma -33.4% | UACC-62 melanoma 0.485% | LOX IMVI melanoma -70.4% | EKVX NSCLC -3.56% | SN12C renal -13.4% | UO-31 renal -72.6% | TK-10 renal -9.69% | ACHN renal -84.1% | CCRF-CEM leukemia 3.24% | MOLT-4 leukemia 5.73%

N#Cc1ccc(/C=C/c2cn(-c3ccccc3)nc2-c2cccc([N+](=O)[O-])c2)cc1
inactive: HCT-15 colon 65.4% | HT29 colon 53.2% | SNB-75 CNS 27.3% | SNB-19 CNS 21.6% | U251 CNS 46.7% | PC-3 prostate 44.3% | SK-MEL-5 melanoma 72.7% | UACC-62 melanoma 77% | LOX IMVI melanoma 77.4% | SK-MEL-28 melanoma 66.3% | SK-MEL-2 melanoma 76.3% | EKVX NSCLC 66.8% | SN12C renal 48.1% | UO-31 renal 79.3% | TK-10 renal 76.9% | ACHN renal 32.7% | CAKI-1 renal 71.1% | A498 renal 97% | CCRF-CEM leukemia 88.3% | MOLT-4 leukemia 97.6%

C=C(c1ccc(C(=O)O)c(F)c1)c1cc2c(cc1C)C(C)(C)CCC2(C)C
inactive: HCT-15 colon 80.9% | HT29 colon 97.9% | SNB-75 CNS 74.3% | SNB-19 CNS 86.8% | U251 CNS 75.4% | PC-3 prostate 72.5% | SK-MEL-5 melanoma 74% | UACC-62 melanoma 83.5% | LOX IMVI melanoma 93.9% | SK-MEL-28 melanoma 89.9% | SK-MEL-2 melanoma 89.4% | EKVX NSCLC 75.6% | SN12C renal 85.4% | UO-31 renal 92.6% | TK-10 renal 102% | ACHN renal 79% | CAKI-1 renal 81.4% | A498 renal 95.8% | CCRF-CEM leukemia 86.8% | MOLT-4 leukemia 82.4%

Cc1ccc(C(=O)c2ccc(CC(=O)N/N=C/c3cccc(O)c3O)n2C)cc1
inactive: HCT-15 colon 15.7% | HT29 colon 86.7% | SNB-75 CNS 25.4% | SNB-19 CNS 46% | U251 CNS 26% | PC-3 prostate 59.2% | SK-MEL-5 melanoma 34.6% | UACC-62 melanoma 39.1% | LOX IMVI melanoma 17.3% | SK-MEL-28 melanoma 80% | SK-MEL-2 melanoma 95.3% | EKVX NSCLC 58.8% | SN12C renal 46.8% | UO-31 renal 14.2% | TK-10 renal 38.8% | ACHN renal 13.5% | CAKI-1 renal 37.3% | A498 renal 93.3% | CCRF-CEM leukemia 13.1% | MOLT-4 leukemia 11.2%

O=[N+]([O-])c1c(O)c(Cl)cc(Cl)c1Cl
inactive: HCT-15 colon 99.8% | HT29 colon 101% | SNB-75 CNS 98.8% | SNB-19 CNS 101% | U251 CNS 97.9% | PC-3 prostate 88% | SK-MEL-5 melanoma 98.3% | UACC-62 melanoma 100% | LOX IMVI melanoma 94.2% | SK-MEL-28 melanoma 109% | SK-MEL-2 melanoma 113% | EKVX NSCLC 107% | SN12C renal 101% | UO-31 renal 93.6% | TK-10 renal 96.8% | ACHN renal 103% | CAKI-1 renal 102% | A498 renal 110% | CCRF-CEM leukemia 106% | MOLT-4 leukemia 100%

O=C(NCCCCO)c1cncnc1Nc1ccc2c(ccn2Cc2cccc(F)c2)c1
inactive: HCT-15 colon 85.1% | HT29 colon 99.9% | SNB-75 CNS 85% | SNB-19 CNS 85.1% | U251 CNS 94.7% | PC-3 prostate 86% | SK-MEL-5 melanoma 95.2% | UACC-62 melanoma 80.4% | LOX IMVI melanoma 93.7% | SK-MEL-28 melanoma 100% | SK-MEL-2 melanoma 106% | EKVX NSCLC 85.1% | SN12C renal 87.7% | UO-31 renal 67% | TK-10 renal 98.7% | ACHN renal 86.3% | CAKI-1 renal 79.8% | A498 renal 69.5% | CCRF-CEM leukemia 103% | MOLT-4 leukemia 88.3%

CSc1ccc2c3c(n(C[C@H](O)CO)c(=O)c2c1)-c1ccccc1C3=O
inactive: HCT-15 colon 18.6% | HT29 colon 16.5% | SNB-75 CNS 61.2% | SNB-19 CNS 32.6% | U251 CNS 14.2% | PC-3 prostate 44.5% | SK-MEL-5 melanoma 44.3% | UACC-62 melanoma 37.5% | SK-MEL-28 melanoma 72.3% | SK-MEL-2 melanoma 104% | EKVX NSCLC 77.1% | SN12C renal 23.1% | UO-31 renal 19.9% | TK-10 renal 70.7% | CAKI-1 renal 27.9% | A498 renal 52.3%
active: LOX IMVI melanoma -3.11% | ACHN renal -41% | CCRF-CEM leukemia -4.25% | MOLT-4 leukemia -17.8%
